Source: PubChem BioAssay (Broad Institute)
RAD52 anneal inh: RAD52 DNA annealing inhibitors, primary screen, biochemical, FRET, single point, set 2 | recombinant RAD52 DNA annealing, FRET fluorescence | 360,000 tested, 0.46% active | inhibition, % at 18.7 µM;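 active means every replicate showing at least 50% inhibition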
Casp6 inh: human caspase-6 inhibitors, primary screen, biochemical, VEID-R110 fluorescence, single point, set 2; purified caspase-6, Z-VEID-R110 cleavage fluorescence; inhibition, % at 12.5 µM; 350,000 tested, 0.53% active;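 active means mean inhibition across replicates at least about 35%, with every replicate also reaching that limit, limit read from the data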;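 further: 0% = median of neutral control wells and 100% = no fluorescence left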
Target sequence (P55212 24-179 limits assumed): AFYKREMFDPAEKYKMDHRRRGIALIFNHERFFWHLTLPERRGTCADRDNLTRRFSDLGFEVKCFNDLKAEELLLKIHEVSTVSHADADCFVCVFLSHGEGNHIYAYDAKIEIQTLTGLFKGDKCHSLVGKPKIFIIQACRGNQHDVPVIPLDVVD
Target sequence (P55212 194-293 limits assumed): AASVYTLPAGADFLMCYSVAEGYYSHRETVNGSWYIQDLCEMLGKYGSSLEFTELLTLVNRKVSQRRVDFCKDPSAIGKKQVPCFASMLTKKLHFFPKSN
miR122 inh: miR-122 Renilla sensor signal increase in Huh7, primary screen, miR-122 inhibitor project, cell-based, single point, plate reader; Huh7 miR-122 Renilla luciferase sensor, 48 h; neutral wells = 0, positive control = 100; activation (reporter increase), % at 12.5 µM; 340,000 tested, 0.3% active;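 active means mean replicate activation score at least 90 and every replicate individually at or above 90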;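 further: higher luciferase means less miR-122 activity so hits act as miR-122 inhibitors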
AF4-AF9 inh: inhibitors of AF4 peptide binding to AF9, primary screen, biochemical, AlphaScreen, biotin-AF4 peptide, FLAG-AF9, single point | Protein AF-9 (Homo sapiens), P42568 | inhibition, % at 10 µM | 350,000 tested, 0.47% active | AID 651704, 2012;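 active means every replicate reaching a set inhibition limit, whatever the replicate mean, cut at about 25% in these data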;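 further: 0% = plate neutral control median and 100% = total signal loss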
NSD2 HMT inh: NSD2 histone methyltransferase inhibitors, primary screen, biochemical, AlphaScreen, single concentration, set 2; Histone-lysine N-methyltransferase NSD2 (Homo sapiens), O96028; NSD2 peptide methylation, 120 min; inhibition, % at 12.5 µM; 310,000 tested, 0.54% active; AID 743445, 2014; in the data active means inhibition above about 50%
AlphaScreen art: AlphaScreen signal interference with preloaded methylated product, dose response, artefact control for NSD2 inhibitor project, biochemical, cherry-picked samples; shares compounds with NSD2 HMT inh; AlphaScreen artifact counterscreen, preloaded methylated H4 peptide; AC35, µM (series often up to 10 µM), for inactives: at the highest dose activity change, negative = signal loss; 1,500 tested, 9.4% active; AID 1053174, 2014; call rule not given here
* = called active by the depositor; nt = not tested or not shown; [ ] = dose if it differs, or a comment. This is a sample that favours compounds with a hit; in the whole collection about 1.5% have one here.

SMILES | RAD52 anneal inh | Casp6 inh | miR122 inh | AF4-AF9 inh | NSD2 HMT inh | AlphaScreen art
C[C@@H]1CN([C@H](C)CO)C(=O)c2cc(NC(=O)C3CCCCC3)ccc2O[C@H]1CN(C)C(=O)Nc1cccc2ccccc12 | -6 | 1 | -1[16.7 µM] | -3 | nt | nt
C[C@@H]1CN([C@@H](C)CO)C(=O)c2cc(NC(=O)Cc3cn(C)c4ccccc34)ccc2O[C@@H]1CN(C)S(=O)(=O)c1ccc(Cl)cc1 | 4 | 5 | 44[16.7 µM] | -13 | nt | nt
C/C=C/c1ccc2c(c1)O[C@H](CN(C)C(C)=O)[C@@H](C)CN([C@H](C)CO)S2(=O)=O | -5 | 1 | 3[16.7 µM] | -3 | nt | nt
CO[C@H]1CN(C)C(=O)c2ccc(NC(=O)C3CC3)cc2OC[C@H](C)N(C(=O)Cc2ccccn2)C[C@H]1C | 1 | 0 | nt | -2 | nt | nt
CCCCc1nc2cc(C(=O)N3CCC(O)CC3)ccc2o1 | 3 | 0 | -5 | -2 | 66* | -4%
C[C@@H]1CCCCO[C@@H](CN(C)C(=O)Nc2ccccc2)[C@H](C)CN([C@H](C)CO)C(=O)c2cc(NC(=O)CCC(F)(F)F)ccc2O1 | 14 | -2 | -5[16.7 µM] | -2 | nt | nt
O=C(Nc1ccc(S(=O)(=O)Nc2ncccn2)cc1)C1CC(=O)N(c2ccc(Cl)cc2)C1 (configuration not stated) | -11 | 6 | nt | 2 | 76* | -5%
C[C@H](CO)N1C[C@H](C)[C@@H](CN(C)Cc2ccccc2C(F)(F)F)OCc2cnnn2CCCC1=O | nt | nt | 4[16.7 µM] | nt | nt | nt
COc1ccc(S(=O)(=O)Nc2ccc3c(c2)C(=O)N([C@@H](C)CO)C[C@H](C)[C@H](CN(C)C(=O)Nc2ccc4c(c2)OCO4)O3)cc1 | nt | nt | 3[16.7 µM] | nt | nt | nt
Cc1ccc(OCCCC(=O)Nc2ccccc2C(F)(F)F)cc1 | nt | nt | -4 | nt | 54* | 0%
O=C1C=C(O)c2[nH]c(=O)ccc2C1=O | -8 | 84* | nt | -1 | 94* | 1%
CCN(CC)C(=O)c1cc([N+](=O)[O-])cc2c1-c1ccc([N+](=O)[O-])cc1C2=C(C#N)C#N | -3 | 2 | -2 | 0 | 87* | -15%
O=[N+]([O-])c1cccc(NC(=S)N2CCOCC2)c1 | -21 | 4 | nt | 2 | 85* | -2%
CCc1nc2ccc(C)cc2c(C(=O)NC2CCCCC2C)c1C (configuration not stated) | nt | nt | 44 | nt | 75* | -2%
c1ccc(-c2nc(N3CCOCC3)c3ccccc3n2)nc1 | nt | nt | -3 | nt | 64* | -7%
COc1ccc(S(=O)(=O)Nc2ccc3c(c2)C(=O)N([C@@H](C)CO)C[C@H](C)[C@H](CN(C)S(=O)(=O)c2ccccc2)OCCCC[C@H](C)O3)cc1 | 33 | 2 | nt | 1 | nt | nt
Oc1cccc(C=NCc2ccccc2)c1 | nt | nt | -1 | nt | 159* | 9%
Fc1ccccc1NC(=S)Nc1cccc2cnccc12 | -18 | 27 | nt | 2 | 99* | -4%
CC(=O)Nc1ccc2c(c1)C(=O)N(C)[C@@H]1CC[C@@H](CC(=O)NCC3CCCCC3)O[C@H]1CO2 | nt | nt | 21[16.7 µM] | nt | nt | nt
C/C(=N/Nc1ncc(Br)cn1)c1ccc(Br)cc1 | -22 | 2 | -8 | 4 | -2 | nt
CO[C@H]1CN(C)C(=O)c2ccc(NS(=O)(=O)c3cn(C)cn3)cc2OC[C@H](C)N(CC2CC2)C[C@@H]1C | -9 | -4 | nt | -1 | nt | nt
C[C@H]1CCCCO[C@H](CN(C)CC2CCCCC2)[C@@H](C)CN([C@@H](C)CO)C(=O)c2cc(NC(=O)c3ccccc3)ccc2O1 | -178 | 3 | 20[16.7 µM] | 0 | nt | nt
Cc1cccc(Nc2nnc(-c3ccc(N4CCOCC4)c([N+](=O)[O-])c3)c3ccccc23)c1 | -8 | 1 | 7 | 4 | 53* | -10%
COc1ccc(Nc2oc(COc3ccccc3OC)nc2C#N)cc1 | -18 | -1 | nt | 0 | 51* | -2%
COc1ccc2c3c([nH]c2c1)[C@H](CO)N(C(=O)C1CCOCC1)CC31CCN(C(=O)NC(C)C)CC1 | -1 | 3 | nt | 0 | nt | nt
O=C(NCC[C@@H]1CC[C@@H](NC(=O)C2CCOCC2)[C@@H](CO)O1)c1ccc(F)cc1 | 7 | -4 | nt | -4 | nt | nt
